{"source": "PubChem BioAssay AID652264", "about": "(National Center for Advancing Translational Sciences (NCATS), 2013)", "note": "The source made the active and inactive calls.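 Rule for the calls: active = compounds blocking cell cycle progression with a potency of 5000 nM or lower; inconclusive = potency above 5000 nM but under 10000 nM; inactive = the rest.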"}
{"test": "qHTS for Inhibitors of Ubiquitin-specific Protease USP2a Using CHOP2 as the Reporter: Cell Cycle", "conditions": "HCT116 cell cycle arrest, propidium iodide DNA content, 16 h", "text": "Homeostasis of cellular proteins is maintained through a combination of synthesis and degradation. The pathway that accounts for the majority of protein degradation is the ubiquitin-proteasomal pathway. Ubiquitin (Ub) is highly conserved in all cells and the generation of a multi-Ub chain typically targets proteins for degradation by the proteasome. However, ubiquitination is highly reversible and dynamic. Deubiquitination, the reverse process, is catalyzed through the action of enzymes referred to as isopeptidases or deubiquitinating enzymes (DUBs). This group of enzymes is collectively responsible for maintaining adequate pools of free ubiquitin and regulating the ubiquitination status of cellular proteins. The class of DUBs referred to as the ubiquitin-specific proteases (USP) family functions endoproteolytically to cleave Ub chains from a wide range of protein substrates. […] Cells in G2 have twice the fluorescence as cells in G1, and the Acumen allows the cells to be binned by their individual fluorescence properties. Therefore, in the presence of an active USP2 inhibitor the fluorescence of a cell would be lower since it would not progress from G1 to S and then G2. […]\nHCT116 cells at 600 cells/well were plated in 96-well plates and allowed to adhere overnight (37C, […]). […] Intensity of the DNA stain per cell was quantified using the Acumen plate reader. […]"}
{"molecule": "Cc1ccc(S(=O)(=O)Nc2cc(C(F)(F)F)ccc2C(=O)Nc2nc(-c3ccccc3)cs2)cc1", "Potency": "2000 nM (active)"}
